Data on nine compounds can be found in ChEMBL document CHEMBL1961873, “Compounds: GSK PKIS; Assays: Nanosyn kinase panel” (2012).

In assay [1] the target is Sphingosine kinase 1 (Homo sapiens) (UniProt Q9NYA1). The settings on record: at 1 µM.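 Note: mean SPHK1 inhibition value reported from the GSK PKIS kinase panel screen.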
For assay [2], the target named is T1, Sphingosine kinase 2 (Homo sapiens) (UniProt Q9NRA0).
T1 sequence (whole entry): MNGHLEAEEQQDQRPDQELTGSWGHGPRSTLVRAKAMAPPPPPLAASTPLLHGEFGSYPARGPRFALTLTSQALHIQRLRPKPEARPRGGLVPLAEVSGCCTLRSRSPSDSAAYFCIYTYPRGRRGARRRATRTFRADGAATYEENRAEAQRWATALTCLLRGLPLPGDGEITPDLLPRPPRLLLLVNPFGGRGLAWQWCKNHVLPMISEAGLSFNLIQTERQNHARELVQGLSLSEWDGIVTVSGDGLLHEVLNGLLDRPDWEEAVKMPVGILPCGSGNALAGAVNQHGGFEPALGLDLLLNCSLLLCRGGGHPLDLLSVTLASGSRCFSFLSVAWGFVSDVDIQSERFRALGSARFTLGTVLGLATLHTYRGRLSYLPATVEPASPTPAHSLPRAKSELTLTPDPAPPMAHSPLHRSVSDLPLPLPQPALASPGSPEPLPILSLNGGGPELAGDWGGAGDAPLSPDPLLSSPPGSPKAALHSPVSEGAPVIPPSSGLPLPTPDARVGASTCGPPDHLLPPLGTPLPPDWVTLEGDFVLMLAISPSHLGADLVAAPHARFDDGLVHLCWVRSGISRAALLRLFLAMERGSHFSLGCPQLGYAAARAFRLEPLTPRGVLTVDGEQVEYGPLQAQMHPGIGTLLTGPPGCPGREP
The settings on record: at 0.1 µM.

Assay [3] addresses T1, Sphingosine kinase 2 (Homo sapiens). The settings on record: at 1 µM.
The target of assay [4] is Casein kinase II subunit alpha (Homo sapiens) (UniProt P68400). As to conditions: at 0.1 µM.
Sequence of Casein kinase II subunit alpha (Homo sapiens) (P68400 whole entry, looked up): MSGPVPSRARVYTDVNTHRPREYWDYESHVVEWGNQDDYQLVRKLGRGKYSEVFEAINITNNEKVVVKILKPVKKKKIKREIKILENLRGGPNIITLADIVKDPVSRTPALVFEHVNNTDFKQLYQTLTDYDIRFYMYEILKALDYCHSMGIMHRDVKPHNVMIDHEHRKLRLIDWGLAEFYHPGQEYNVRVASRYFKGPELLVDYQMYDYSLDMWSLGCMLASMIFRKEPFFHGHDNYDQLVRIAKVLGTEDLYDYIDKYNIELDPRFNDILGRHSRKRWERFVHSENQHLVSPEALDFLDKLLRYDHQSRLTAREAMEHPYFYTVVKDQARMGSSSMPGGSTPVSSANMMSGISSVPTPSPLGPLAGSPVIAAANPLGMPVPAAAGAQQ
The target is the same in assay [5]. As to conditions: at 1 µM.
For assay [6], the target named is T2, Inhibitor of nuclear factor kappa-B kinase subunit alpha (Homo sapiens) (UniProt O15111).
T2 sequence (whole entry): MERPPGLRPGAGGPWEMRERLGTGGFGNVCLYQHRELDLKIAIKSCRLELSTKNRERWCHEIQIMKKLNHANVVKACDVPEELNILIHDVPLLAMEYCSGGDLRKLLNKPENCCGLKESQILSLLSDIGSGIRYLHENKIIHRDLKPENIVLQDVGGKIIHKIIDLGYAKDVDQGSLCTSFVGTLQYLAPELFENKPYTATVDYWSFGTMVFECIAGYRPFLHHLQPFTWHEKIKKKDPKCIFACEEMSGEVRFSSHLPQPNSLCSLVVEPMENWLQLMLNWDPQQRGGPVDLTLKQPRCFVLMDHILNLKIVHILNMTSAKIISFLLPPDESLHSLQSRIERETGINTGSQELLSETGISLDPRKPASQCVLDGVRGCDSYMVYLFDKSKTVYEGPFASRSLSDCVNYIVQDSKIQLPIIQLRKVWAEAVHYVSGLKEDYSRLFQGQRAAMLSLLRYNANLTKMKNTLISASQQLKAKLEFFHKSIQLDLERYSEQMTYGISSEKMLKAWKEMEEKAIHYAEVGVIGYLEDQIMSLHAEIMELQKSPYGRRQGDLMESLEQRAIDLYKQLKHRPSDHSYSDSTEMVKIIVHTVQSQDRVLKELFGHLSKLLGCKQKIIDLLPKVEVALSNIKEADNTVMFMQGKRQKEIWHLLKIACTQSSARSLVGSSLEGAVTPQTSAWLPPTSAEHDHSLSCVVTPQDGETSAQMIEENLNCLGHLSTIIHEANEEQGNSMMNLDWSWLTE
As to conditions: at 0.1 µM.

Assay [7] has as its target T2, Inhibitor of nuclear factor kappa-B kinase subunit alpha (Homo sapiens). As to conditions: at 1 µM.
Assay [8] deals with T3, Inhibitor of nuclear factor kappa-B kinase subunit beta (Homo sapiens) (UniProt O14920).
T3 sequence (whole entry): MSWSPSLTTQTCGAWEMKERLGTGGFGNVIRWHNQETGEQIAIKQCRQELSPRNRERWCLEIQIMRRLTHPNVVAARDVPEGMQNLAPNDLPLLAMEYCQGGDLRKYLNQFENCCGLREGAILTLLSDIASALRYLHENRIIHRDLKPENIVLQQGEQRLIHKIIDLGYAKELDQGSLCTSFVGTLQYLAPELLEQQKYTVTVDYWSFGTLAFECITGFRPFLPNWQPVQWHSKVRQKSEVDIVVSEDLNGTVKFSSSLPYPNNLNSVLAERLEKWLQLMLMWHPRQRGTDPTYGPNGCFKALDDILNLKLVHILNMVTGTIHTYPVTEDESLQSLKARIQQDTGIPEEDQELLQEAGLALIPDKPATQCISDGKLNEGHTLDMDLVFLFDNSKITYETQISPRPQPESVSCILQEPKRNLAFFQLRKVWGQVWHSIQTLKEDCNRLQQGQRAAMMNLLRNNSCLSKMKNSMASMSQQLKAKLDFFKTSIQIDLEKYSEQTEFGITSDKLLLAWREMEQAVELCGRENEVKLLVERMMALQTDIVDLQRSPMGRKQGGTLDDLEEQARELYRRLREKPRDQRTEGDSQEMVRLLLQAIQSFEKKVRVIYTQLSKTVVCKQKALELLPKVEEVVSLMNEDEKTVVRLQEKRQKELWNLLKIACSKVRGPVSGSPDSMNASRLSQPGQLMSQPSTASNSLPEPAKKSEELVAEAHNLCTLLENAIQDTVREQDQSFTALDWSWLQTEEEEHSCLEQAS
As to conditions: at 0.1 µM.

The target of assay [9] is T3, Inhibitor of nuclear factor kappa-B kinase subunit beta (Homo sapiens). As to conditions: at 1 µM.
For assay [10], the target named is T4, Inhibitor of nuclear factor kappa-B kinase subunit epsilon (Homo sapiens) (UniProt Q14164).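 Note: mean inhibition of IKKε reported, from the GSK PKIS dataset.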
T4 sequence (whole entry): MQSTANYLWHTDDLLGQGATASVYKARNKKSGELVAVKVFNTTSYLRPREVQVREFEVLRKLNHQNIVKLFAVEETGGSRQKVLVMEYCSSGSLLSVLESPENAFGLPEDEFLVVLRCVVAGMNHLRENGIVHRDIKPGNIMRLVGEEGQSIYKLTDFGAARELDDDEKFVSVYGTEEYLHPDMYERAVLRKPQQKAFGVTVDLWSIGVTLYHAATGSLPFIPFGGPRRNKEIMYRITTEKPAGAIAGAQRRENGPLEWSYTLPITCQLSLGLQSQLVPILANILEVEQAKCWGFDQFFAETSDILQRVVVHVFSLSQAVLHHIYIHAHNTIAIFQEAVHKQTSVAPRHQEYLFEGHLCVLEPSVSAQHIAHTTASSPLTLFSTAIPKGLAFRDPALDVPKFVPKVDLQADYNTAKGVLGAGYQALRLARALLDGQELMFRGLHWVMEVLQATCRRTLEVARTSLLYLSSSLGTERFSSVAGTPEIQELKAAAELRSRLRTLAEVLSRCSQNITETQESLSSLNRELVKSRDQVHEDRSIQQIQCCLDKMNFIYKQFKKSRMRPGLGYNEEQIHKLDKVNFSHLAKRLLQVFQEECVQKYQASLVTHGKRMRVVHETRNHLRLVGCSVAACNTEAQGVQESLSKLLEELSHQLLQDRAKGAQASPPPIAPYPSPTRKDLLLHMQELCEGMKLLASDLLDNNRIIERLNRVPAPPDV
As to conditions: at 0.1 µM.

Sequence of Sphingosine kinase 1 (Homo sapiens) (Q9NYA1 whole entry): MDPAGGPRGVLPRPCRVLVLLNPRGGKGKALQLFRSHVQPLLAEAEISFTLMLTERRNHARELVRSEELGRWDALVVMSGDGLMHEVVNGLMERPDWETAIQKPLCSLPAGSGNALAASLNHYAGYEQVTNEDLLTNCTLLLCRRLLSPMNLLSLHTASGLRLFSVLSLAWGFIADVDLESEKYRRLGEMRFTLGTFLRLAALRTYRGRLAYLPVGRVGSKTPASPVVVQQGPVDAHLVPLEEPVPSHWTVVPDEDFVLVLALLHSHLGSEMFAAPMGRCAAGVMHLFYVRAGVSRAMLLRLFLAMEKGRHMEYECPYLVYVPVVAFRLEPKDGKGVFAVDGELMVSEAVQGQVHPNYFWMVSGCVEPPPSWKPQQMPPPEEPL

As to `Cn1cc(C=C2C(=O)Nc3cccnc32)c2ccccc21`, the inhibition in assay [1] is 8.29%; in assay [2], -4.3%; in [3], -0.04%; in [4], 1.08%; in assay [5], 6.39%; in assay [6] it was 5.69%. Further, the inhibition in [7] was -0.33%; in assay [8] it was 2.27%; in assay [9] it was 1.05%; in assay [10], 3.13%.
Take `Cc1nn(C)c2cc(N(C)c3ccnc(Nc4cccc(S(N)(=O)=O)c4)n3)ccc12`: the inhibition in [1] was 1.31%; in assay [2], 0.44%; in assay [3], 0.14%; in [4], 2.59%; in assay [5] it was 1.94%; in assay [6], 2.21%. Besides, the inhibition in assay [7] was 3.6%; in [8], 4.27%; in assay [9], 4.54%; in [10], 4.1%.
As to `Nc1nc(-c2ccccn2)c(-c2ccc3ncccc3n2)s1`, the inhibition in assay [1] was -3.49%; in assay [2], -0.63%; in assay [3], -3.19%; in assay [4], 2.62%; in assay [5] it was 10.1%; in assay [6] it was 4.74%. Also, the inhibition came to 9.42% in assay [7], 4.18% in [8], 4.54% in assay [9] and 3.83% in assay [10].
As for `CC1=C(C(=O)Nc2ccc3[nH]ncc3c2)C(c2ccc(Cl)c(Cl)c2)CC(=O)N1` (stereo not drawn), the inhibition in assay [1] is -3.67%; in [2], -0.3%; in assay [3], -1.45%; in [4] it was 2.1%; in [5], 3.35%; in assay [6], 5.09%. Moreover, the inhibition in [7] stood at 2.52%; in assay [8] it was 3.16%; in [9], 0.15%; in assay [10] it was 0.83%.
In the case of `CCN1CCC(CC(=O)Nc2n[nH]c3nc(-c4cccs4)c(Br)cc23)CC1`, the inhibition in assay [1] is 1.53%; in assay [2] it was -0.06%; in [3] it was -0.11%; in assay [4], 1.1%; in assay [5], 4.38%; in assay [6], 4.35%. The inhibition in assay [7] is 5.49%; in assay [8], -1.36%; in assay [9], -2.71%; in assay [10], -5.79%.
On to `CCn1c(-c2nonc2N)nc2cnc(Oc3cccc(NC(=O)c4ccc(OCCN5CCOCC5)cc4)c3)cc21`, for which the inhibition in assay [1] was -0.28%; in assay [2], 0.73%; in [3], -0.35%; in [4] it was 2.94%; in assay [5], 5.71%; in assay [6], 11%. Besides, the inhibition was found to be 10.1% in assay [7], 5.72% in assay [8], 2.67% in assay [9] and 7.92% in [10].
On to `CC1=C(C(=O)Nc2ccc3[nH]ncc3c2)C(c2ccc3ccccc3c2)CC(=O)N1` (stereo not drawn), for which the inhibition is 0% in [1]; 0.52% in [2]; 0.65% in assay [3]; 3.48% in [4]; 6.51% in [5]; -1.96% in [6]. Further, the inhibition amounted to 1.55% in assay [7], 1.45% in assay [8], 0.58% in [9] and 3.14% in assay [10].
For the compound `[O-][S+]1CCN(Cc2ccc(-c3ccc4ncnc(Nc5ccc(OCc6ccccc6)c(F)c5)c4c3)o2)CC1`, the inhibition in [1] is -3.44%; in assay [2], 0.02%; in [4], -1.48%; in assay [5] it was 1.56%; in [6], 1.7%; in assay [7] it was 1.1%. Further, the inhibition was 4.51% in assay [8], -0.14% in assay [9] and 3.11% in assay [10].
Take `CCn1c(-c2nonc2N)nc2ccncc21`: the inhibition in assay [1] is -0.31%; in assay [2] it was -1.06%; in assay [3], 0.26%; in assay [4], -4.19%; in assay [5] it was -5.18%; in assay [6] it was -7.12%. In addition, the inhibition in assay [8] was 5.3%; in [9] it was 3.24%; in assay [10], 3.33%.
